Bioassay records from PubChem.
NTMT1 inh = NTMT1 methyltransferase inhibition. Potency, µM (series often up to 114 µM), inactives show at the top dose activity change, negative = inhibition, usual class: inhibitors. Q9BV86. AID 1645870. hit rate 2.5% among 59,000. NTMT1 MTase-Glo SAH luminescence, purified enzyme;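 also: potency is read from the fitted curve at half-maximal effect; plate controls were DMSO vehicle for no effect and no enzyme for full effect; nearly all actives have a fitted effect of over 65% in size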
FH mod = Identification of activators of human fumarate hydratase by quantitative high-throughput screening | AID 1347055, 2019 | Potency, µM (top dose mostly 79.9 µM), for the others: at the highest dose activity change, negative = inhibition, most hits filed as inhibitors | Fumarate hydratase, mitochondrial (Homo sapiens), P07954 | FH coupled MDH/diaphorase resazurin fluorescence, 15 min | hit rate 0.22% among 54,000; also: potency is read from the fitted curve at half-maximal effect; % is scaled to controls: 0 for no effect and ±100 for the full control effect; the screen sought activators but most active calls are inhibition curves; nearly all actives have a fitted effect of over 45% in size
GPR32 ag = GPR32 (DRV1) agonism, beta-arrestin recruitment; activation, % at 76.9 µM; CHO-K1 GPR32 beta-arrestin PathHunter luminescence, 90 min; zero percent set by DMSO-only wells; AID 1346428; hit rate 2.5% among 48,000; O75388;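 active = activation of at least 60% and not above a set upper limit, about 1 call in 100 departs from these limits; inconclusive = activation of 40% to 60%, or above that upper limit; inactive = activation under 40%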; also: 0% is about no effect
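CHO-K1 cells stably expressing ProLink-tagged GPR32 and Enzyme Activator-tagged beta-arrestin were seeded at 2,500 cells/well overnight, exposed to compounds for 90 min at 37 °C, then read by beta-Gal complementation chemiluminescence after 1 h detection reagent.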
HTT-AS promoter = activates huntingtin-antisense promoter activity; HEK293 HTT-AS promoter firefly luciferase reporter, 24 h; response scale: percent change from vehicle, -100% = no light; Potency, µM (highest dose often 57.5 µM), without a hit: at the highest dose activity change, positive = activation, actives largely listed as activators; hit rate 0.24% among 48,000; AID 1508624; also: potency is read from the fitted curve at half-maximal effect; nearly all actives have a fitted effect of over 55% in size
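Luminescence was read after Dual-Glo reagent and a 10 min room-temperature incubation. Values were normalized to vehicle (0% activity) and zero RLU (-100% activity). Reporter HEK293 cells had been exposed to compounds (up to 57.5 uM final) for 24 h.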
HTT prom inh = inhibitors of huntingtin promoter activity; hit rate 0.93% among 48,000; AID 1508623; Potency, µM (highest dose often 57.5 µM), for the others: at the top dose activity change, negative = inhibition, usual class: inhibitors; HEK293 HTT promoter firefly luciferase reporter, 24 h; also: potency is read from the fitted curve at half-maximal effect; nearly all actives have a fitted effect of over 50% in size
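HEK293 cells carrying firefly luciferase reporters were seeded at 2,500 per well in Opti-MEM and cultured for 24 h. They were then treated with compounds at up to 57.5 uM final for 24 h at 37 degrees C before Dual-Glo luminescence readout.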
GALC G270D act = enhancers of human galactocerebrosidase G270D mutant activity in cells. P54803. 145M-Twi-hGALC-G270D cells (Twitcher mouse brain line with human GALC G270D), HMU-beta-Gal fluorescence, 48 h. Potency, µM (titrated, usually from 57.5 µM), usual class: activators. hit rate 0.1% among 45,000. AID 1159614; also: potency is read from the fitted curve at half-maximal effect; 0% is about no effect; nearly all actives have a fitted effect of over 65% in size
Target sequence (P54803 whole entry G286D): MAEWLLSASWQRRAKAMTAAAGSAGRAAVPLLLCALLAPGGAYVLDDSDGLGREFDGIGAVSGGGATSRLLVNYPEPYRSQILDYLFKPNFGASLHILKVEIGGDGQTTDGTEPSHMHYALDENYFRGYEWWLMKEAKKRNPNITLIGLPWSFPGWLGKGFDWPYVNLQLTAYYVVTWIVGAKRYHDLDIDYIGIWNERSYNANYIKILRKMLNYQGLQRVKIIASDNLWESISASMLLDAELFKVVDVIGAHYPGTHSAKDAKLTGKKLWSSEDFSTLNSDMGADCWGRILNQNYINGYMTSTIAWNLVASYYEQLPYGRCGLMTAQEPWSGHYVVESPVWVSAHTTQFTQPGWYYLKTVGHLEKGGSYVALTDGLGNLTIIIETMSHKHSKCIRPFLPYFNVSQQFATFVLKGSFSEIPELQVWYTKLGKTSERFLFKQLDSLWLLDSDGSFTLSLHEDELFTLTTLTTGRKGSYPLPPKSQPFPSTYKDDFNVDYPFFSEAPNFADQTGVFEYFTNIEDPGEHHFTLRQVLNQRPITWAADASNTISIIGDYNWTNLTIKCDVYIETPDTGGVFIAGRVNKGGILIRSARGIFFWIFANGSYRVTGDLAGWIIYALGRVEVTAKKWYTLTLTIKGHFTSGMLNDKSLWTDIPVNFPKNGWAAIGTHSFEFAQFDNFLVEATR
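Fluorogenic HMU-b-Gal hydrolysis (0.1 mM final, pH 5.2 citrate-phosphate with 1 mg/mL sodium taurocholate; carbonate stop buffer) measures mutant GALC activity after compound treatment of live 145M-Twi Twitcher brain cells stably carrying human GALC-G270D, with wild-type GALC line alongside; activation sought.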
An asterisk follows results filed as active; i = inactive; ? = inconclusive; · = no result shown; ! = a repeat was not active; [ ] = dose if it differs, or a comment. Shown are actives, neighbours in structure and some others; about 4.7% of the full set was active somewhere. Unless noted, calls follow the shape of the dose curve; as a rule, active = well fitted curve in the direction sought with a large enough effect; inconclusive = small, poorly fitted or top-dose-only effect, or another doubt; inactive = no such curve, though single readings can be large; an effect the other way counts as inactive or inconclusive.

SMILES	NTMT1 inh	FH mod	GPR32 ag	HTT-AS promoter	HTT prom inh	GALC G270D act
COc1ccc(C2(CNC(=O)c3ccc(NC(=O)c4ccco4)cc3)CCOCC2)cc1	4.4%[57.5 µM]	5.1%	·	·	·	·
CCOC(=O)c1cc(C)n(CC2CCC(C(=O)Nc3ccc(Cl)cc3)CC2)c1C (stereo not given)	3.7%	-10.4%	-3.2	-92.5%	3.98µM*	i
Cc1ccc(OCCn2c(CCNC(=O)c3ccc[nH]3)nc3ccccc32)cc1	1.2%[57.5 µM]	·	·	·	·	·
Cc1ccc(Cl)cc1NS(=O)(=O)c1ccc2c(c1)NC(=O)CCS2	21.4%	-7.9%	93.9*	-26.7%	-13.5%	i
CCCc1ccc(OCC(=O)Nc2sc3c(c2C(=O)OC)CCCCC3)cc1	89.1µM*	5.7%	-15.0	-11.2%	-5.6%	i
Cc1ccc(OCCn2c(CCNC(=O)C3CCOCC3)nc3ccccc32)cc1	19.0%	·	·	·	·	·
CCOC(=O)c1cc(-c2ccccc2)n(CC(=O)NC(C)c2ccccc2)c1C (stereo not given)	9.9%	21.3%	43.3	-23.0%	-7.0%	i
O=C(Nc1ccc(F)cc1)c1ccc2c(c1)NC(=O)c1ccccc1S2	·	·	76.0*	·	·	·
Cc1n[nH]c(C)c1S(=O)(=O)N1CCCC(C(=O)Nc2ccc(Cl)cc2)C1 (stereo not given)	-3.2%	-6.2%	107.4*	-46.7%	28.2µM*	i
CCOc1ccc(NS(=O)(=O)c2ccc(NC(=O)N3CCCC3)cc2)cc1	13.9%	11.0%	64.7*	-14.5%	-30.6%	i
CCCCOC(=O)NS(=O)(=O)c1sc(CC(C)C)cc1-c1ccc(Cn2ccnc2)cc1	4.6%[57.5 µM]	-2.3%	·	·	·	·
Cc1ccc(CNC(=O)c2cc3c(s2)-c2ccc(Cl)cc2SC3)cc1	4.5%	-9.4%	105.9*	-9.2%	-11.7%	i
CC/C=C\C(O)C(O)C1=C(C)C(=O)C2(O1)C(=O)NC(OC)(C(=O)c1ccccc1)C2O (stereo not given)	-8.2%[29.8 µM]	-0.2%[53.3 µM]	·	·	·	·
Cc1ccc(NC(=O)c2cnc3cc(C)ccn3c2=O)c(C)c1	-0.4%	-3.9%	-1.1	3.55µM*	58.0%	i
COc1ccccc1N1CCN(CC(O)COc2cccc3ccccc23)CC1 (stereo not given)	?	3.8%[53.3 µM]	96.7*!	-13.2%	-2.7%	i
Cc1ccc(C(=O)Nc2cc3cc(Cl)ccc3oc2=O)cc1	8.5%	6.8%	61.8*	-18.6%	-10.1%	i
Cn1c(=O)n(C)c2cc(N3CCCCC3)c(NC(=O)c3c(F)cccc3F)cc21	·	·	118.1*	·	·	·
Cc1cc2n(n1)CCC(=O)N2Cc1ccc(C(=O)Nc2cccc(C(F)(F)F)c2)cc1	-18.6%	-5.2%	27.8	-28.7%	-14.9%	i
Cc1ccc(C)c(N2CCN(C(=O)c3ccc(NC(=O)c4nsc5ccccc45)cc3)CC2)c1	-14.9%	-29.2%	-17.9	?	-24.5%	i
COc1ccc(NC(=O)Nc2cccc(-c3cn4cccnc4n3)c2)cc1	?	-6.2%	76.7*	26.2%	25.1%	i
Cc1ccc(CNC(=O)c2cc3c(s2)-c2ccccc2SC3)cc1	-8.2%	-24.6%	-15.2	-7.4%	-4.1%	i
CCC1CN(C(=O)N2CCC(C(=O)N3CCN(c4cccc(C)c4C)CC3)CC2)c2ccccc2O1 (stereo not given)	-1.5%	?	-15.1	-45.6%	20µM*	i
Cc1cc(C)c2c(N)c(C(=O)Nc3ccccc3C(F)(F)F)sc2n1	1.6%	-5.6%	89.4*	?	18.2%	i
Cc1ccccc1N1CCN(S(=O)(=O)C[C@]23CC[C@H](C[C@@H]2NC(=O)[C@@H](N)CCS(C)(=O)=O)C3(C)C)CC1	?	23.6%	·	·	·	·
CC1[C@@H](O)[C@@H](O)C2[C@]3(C)C(C[C@H]4OC(=O)[C@H](O)[C@]1(O)[C@@]24C)C(C)(O)C[C@H](O)[C@H]3O (stereo not given in full)	-2.3%[29.8 µM]	6.0%[53.3 µM]	·	·	·	·
SMILES	NTMT1 inh	FH mod	GPR32 ag	HTT-AS promoter	HTT prom inh	GALC G270D act
COc1ccc(OC)c(NC(=O)Cn2c(=O)n(Cc3ccco3)c(=O)c3cc(OC)c(OC)cc32)c1	-0.9%	-1.6%	19.8	-16.1%	-8.9%	i
COc1ccccc1NC(=O)COC(=O)CC(C)(C)CC1=NS(=O)(=O)c2ccccc2N1	-3.3%	-0.1%	?	-34.5%	?	i
CCOc1ccccc1NC(=O)c1c(NC(=O)COc2ccccc2)sc2c1CCCC2	-0.9%	-0.1%	105.2*	-6.2%	-7.9%	i
CC1NC(=O)C(Cc2c[nH]c3ccccc23)NC1=O (stereo not given)	11.7%[57.5 µM]	4.6%	·	·	·	·
Cc1ccc(NS(=O)(=O)c2ccc3c(c2)CC(C)N3C(=O)C2CCC2)cc1Cl (stereo not given)	·	·	-6.9	·	·	·
CC(=O)c1ccc(N2CCN(C(=O)CCC(=O)Nc3ccc4nc(N5CCCCC5)cc(C)c4c3)CC2)cc1	?	-7.2%	18.3	6.7%	?	i
CCN1CCN(Cc2ccc(-c3cc4c(NC(C)c5ccccc5)ncnc4[nH]3)cc2)CC1 (stereo not given)	14.1µM*	-2.7%	·	·	·	·
Cc1cccc(-n2cnc3cc(C(=O)N4CCC(N5CCOCC5)CC4)ccc32)c1	-2.3%[57.5 µM]	·	·	·	·	·
CC1(CO)CCCC2(C)C3COC(=O)C3=CC(O)C12 (stereo not given)	12.3%[57.5 µM]	2.6%	·	·	·	·
CC(CNC(=O)c1cnn(-c2ccc(F)cc2)c1-n1cccc1)c1ccccc1 (stereo not given)	79.4µM*	-17.7%	11.9	-45.3%	?	i
Cc1ccc(CN(C(=O)c2ccc(C(C)(C)C)cc2)c2ccccn2)o1	-13.4%	-9.1%	1.2	-54.3%	?	i
Cn1nc(-c2ccc(C(=O)Nc3ccc(F)cc3)cc2)c2ccccc2c1=O	?	-4.1%	105.2*	-43.0%	?	i
COc1c(O)cc2c(c1O)C(=O)O[C@H](C)[C@H]2O	3.1%[57.5 µM]	-7.1%	·	·	·	·
O=S(=O)(N=Cc1c(O)ccc2ccccc12)c1cccs1	-11.3%[57.5 µM]	-12.2%[53.3 µM]	·	29.0%	13.2%	·
COc1ccc(-c2cc(C(=O)Nc3ccn(Cc4ccc(C)cc4)n3)no2)cc1OC	·	·	77.7*	·	·	·
Cc1ccc(C(=O)c2sc(Nc3ccc(F)cc3)c(C#N)c2N)cc1	-3.6%	-12.0%	85.9*	-0.1%	2.8%	i
Cn1nc(-c2ccc(OCC(=O)Nc3cccc(C(F)(F)F)c3)cc2)c2ccccc2c1=O	-5.6%	1.7%	84.7*	-48.9%	?	i
